From PubChem BioAssay (NCI) come the findings set out here.

About 83,000 compounds went through this panel and 20% of them were active in at least one assay; those are over-represented in the sample as a whole.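 96-well plates, one dose, 48 hours. Percent growth reported; active if below 10.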 A number with no mark means an inactive call. Active and inactive are the calls of the source.

What all share (test): NCI-60 one-dose screen, 48 h (100 = growth as untreated, 0 = no growth, -100 = all killed)
Holding throughout (details): 10 µM

Test [1] relates to RPMI-8226 leukemia.
In test [2] the test system is OVCAR-8 ovarian.
In test [3] the test system is OVCAR-5 ovarian.
The test system of test [4] is OVCAR-4 ovarian.
Test [5] relates to IGROV1 ovarian.
The subject of test [6] is OVCAR-3 ovarian.
Test [7] relates to HS 578T breast.
Test [8] relates to NCI/ADR-RES ovarian.
Test [9] has as its system T-47D breast.
In test [10] the test system is SK-OV-3 ovarian.

As for `Oc1[nH]c2ccc(Cl)cc2c1/C=c1/ccc2c(c1)N=C(c1cc(F)cc(F)c1)N=2`, the growth was 74.4% in test [1]; 77% in test [2]; 86.8% in test [3]; 68.5% in [4]; 53.6% in test [5]; 7.12% (active) in [6]. Moreover, the figures for the growth in [7], in test [8] and in test [9] were 63%, 54.2% and 88.4%, respectively.

`CNc1ccc(CSc2ccc(C)cc2)cc1`: the growth in [1] was 20.8%; in test [2], 91.1%; in test [3] it was 101%; in test [4], 34%; in test [5], 78.6%; in [6] it was 90.6%. The values for the growth in test [7], in [8] and in test [9] were 95.8%, 92.1% and 64.5%, respectively.

As for `CN(C)CCCn1c(=O)c2ccccc2c2cnc3[nH]ccc3c21`, the growth in [1] is -23.6% (active); in test [2], 6.28% (active); in test [3] it was 19.5%; in [4], 2.71% (active); in test [5], 9.28% (active); in test [6], 17.9%. For the same compound, the growth is 24.8% in test [7], 26.5% in [8] and -11.3% (active) in test [9].

Regarding `ClCCOCCn1cnc2c(Cl)nc(Cl)nc21`, the growth is 93.1% in [1]; 62.7% in [2]; 102% in test [3]; 97.4% in test [10]; 59% in test [5]; 58.8% in test [6]. For the same compound, the growth was 12.4% in [7] and 80.9% in [9].

In the case of `COc1cc(/C=N/NC(=O)c2ccccc2Nc2ccnc(C(F)(F)F)c2)ccc1O`, the growth is 90.8% in test [1]; 101% in test [2]; 116% in test [3]; 98.9% in test [10]; 123% in test [5]; 109% in test [6]. Besides, the growth in test [7] is 97.4%; in test [8], 143%; in test [9], 116%.

Take `COc1ccc2nc3ccccc3c(NCCNCC(C)O)c2c1` (stereo unspecified): the growth in test [1] was -1.19% (active); in [2], -2.99% (active); in test [3] it was 1.61% (active); in test [4] it was 11.8%; in test [5] it was 4.2% (active); in test [7], 28.4%. In addition, the growth in [9] is -3.73% (active).

Turning to `COC(=O)C(=C\c1ccc2c(c1)OCO2)/C(=C/c1ccc2c(c1)OCO2)C(=O)OC`, the growth in test [1] was 98.7%; in [2], 103%; in test [3], 98.9%; in test [4], 106%; in test [5], 87.1%; in test [7], 106%. The growth in test [8] was 96.4%; in [9], 89.2%.

Take `Nc1nc(N=Nc2ccc(O)cc2)cc(=O)[nH]1`: the growth in test [1] is 106%; in [2], 97.2%; in test [3] it was 104%; in test [10] it was 104%; in test [5] it was 109%; in test [6] it was 125%. Also, the growth in [8] is 94.6%; in test [9] it was 95.7%.

In the case of `O=C(Nc1cccc(-n2cc(-c3ccncc3)c(-c3ccc(O)c(Cl)c3)n2)c1)c1cc(C(F)(F)F)cc(C(F)(F)F)c1`, the growth in test [1] is 28.8%; in test [2], 42.9%; in test [3], 75%; in test [4], 53.9%; in [6], 35.7%; in test [7] it was 60.2%. Besides, the results for the growth in test [8] and in [9] were 58.5% and 25.6%, respectively.

Consider `COc1ccccc1CNCCN1C(=O)c2ccc3c4c(ccc(c24)C1=O)C(=O)N(CCNCc1ccccc1OC)C3=O`, for which the growth in test [1] is -67.7% (active); in [2], -77.7% (active); in test [3], -52.6% (active); in [4], -99.7% (active); in test [5], -72.5% (active); in test [6] it was -78.5% (active). Further, the growth in [8] was -62.6% (active); in test [9], -65.8% (active).

As for `O=[P@@]1(c2ccccc2)O[C@H](COCc2ccccc2)[C@@H](OCc2ccccc2)[C@H](OCc2ccccc2)[C@H]1O`, the growth in test [1] was 89.6%; in test [2], 45%; in test [3], 99.3%; in [10] it was 38.7%; in test [5] it was 78.3%; in [6], 59.5%. Moreover, the growth in test [7] is -10.7% (active); in test [9], 72.8%.

Regarding `CC(C)(Cl)CCC1=C(Cl)C(=O)c2ccccc2C1=O`, the growth is -28.9% (active) in test [1]; 68% in test [2]; 101% in test [3]; 11.5% in [4]; 39.7% in test [5]; 22.9% in test [6]. Also, the growth in test [7] was 62.6%; in test [8] it was 62.9%; in test [9], -38.7% (active).

Consider `O=C1/C(=C\c2ccc(Cl)cc2)CN(C(=S)Nc2ccccc2)C/C1=C\c1ccc(Cl)cc1`, for which the growth is -29.8% (active) in test [1]; -5.17% (active) in test [2]; -74.1% (active) in test [3]; -26% (active) in test [4]; -72.9% (active) in test [5]; -87.6% (active) in test [6]. Also, the growth in [8] is 1.25% (active); in test [9], -2.82% (active).

Turning to `COc1ccc(Cn2c(C(N)=O)cc3c2-c2nc(N)ncc2CCC3)cc1`, the growth was 85.5% in test [1]; 98.6% in test [2]; 87.7% in test [3]; 99.7% in [4]; 101% in [5]; 107% in [6]. In addition, the figures for the growth in [7], in test [8] and in test [9] were 91.3%, 110% and 104%, respectively.

As for `COc1ccc(-c2csc(NC(=O)CSc3nc(C)c(-c4ccccc4)n3Nc3ccccc3)n2)cc1`, the growth in test [1] was 30.7%; in [2], 31.7%; in [3], 81.2%; in test [10], 88.3%; in test [5], 41.8%; in [6], 56.6%. For the same compound, the growth in test [7] is 19.8%; in test [8] it was 12.1%; in test [9], 24.8%.
